The structures appear in SMILES notation. Several values for one entry are separate records, joined by “and”; a condition that tells them apart may be missing. Identical values can stand only once. Inconclusive results are not listed. A number with no mark means an inactive call. Activity calls are given as the source filed them. The call rests on the fitted dose curve; in most records, active means well fitted inhibition curve with a large enough effect; inconclusive means small, poorly fitted or top-dose-only effect; inactive means flat fitted curve, though single readings scatter.
On the % scale 0 is the no-effect control and ±100 the full control effect; potency means the concentration at half of the fitted maximal effect.

The test system of this test is KB-3-1. Briefly: Cytotoxic Profiling of Annotated Libraries Using Quantitative High-Throughput Screening (AID 1296008). Further: nearly all actives have a fitted effect of over 60% in size. The settings on record: Five cell lines viability, CellTiter-Glo ATP luminescence, 48-72 h; max response: hits give low values. From the text: Cell-based phenotypic screening is a commonly used approach to discover biological pathways, novel drug targets, chemical probes and high-quality hit-to-lead molecules. Many hits identified from high-throughput screening campaign are ruled out through a series of follow-up potency, selectivity/specificity, and cytotoxicity assays. Prioritization of molecules with little or no cytotoxicity for a more in-depth downstream evaluation influence the future direction of projects, so cytotoxicity profiling of the screening libraries at early stage is essential for increasing the likelihood of candidate success. […] For the annotated library, we also examined the primary targets and mechanistic pathways regularly associated with cell death. To our knowledge, this is the first study to use high-throughput screening to profile large libraries for cytotoxicity assessment in both normal and cancer cell lines. In summary, the results generated here constitutes a valuable resource for the scientific community and provides insight on identifying cytotoxic compounds with particular mechanisms of action, and prioritizing compounds with suitable cytotoxicity profile for further evaluation.
A pintool (Kalypsys) was used to transfer 23 nL of compound solution to the 1536-well assay plates. After 48 or 72 hr incubation at 37 degree Celsius, 5% CO2 and 95% humidity, 2.5 uL of CellTiter-Glo (Promega) was dispensed into each well using a dispenser (Aspect Automation, St. Paul, MN) with solenoid valves (Lee Valves, Westbrook CT). Plates were left at room temperature for 10 min before imaging the ATP-coupled luminescence using a ViewLux microplate imager (PerkinElmer, Waltham, MA).
On to `COc1cc(/C=C/C(=O)N2CCN(CC(=O)N3CCCC3)CC2)cc(OC)c1OC`, for which the max response was 5.58% and the compound was called inactive.

Consider `CC[C@H]1OC(=O)[C@H](C)C(=O)[C@H](C)[C@@H](O[C@@H]2O[C@H](C)C[C@H](N(C)C)[C@H]2O)[C@](C)(OC)C[C@@H](C)C(=O)[C@H](C)[C@H]2N(CCCCn3cnc(-c4cccnc4)c3)C(=O)O[C@]12C`, for which the max response was 6.09% and 49.1%. Same read-out and setting: the value for `O=C(OCc1ccccc1)c1ccccc1` was 3.34%; that for `C[S+](CC[C@H](N)C(=O)O)C[C@H]1O[C@@H](n2cnc3c(N)ncnc32)[C@H](O)[C@@H]1O` (stereo not given in full) was 16.4% and -2.48%. Same read-out and setting: to `c1ccc2sc(SN3CCOCC3)nc2c1` belongs 0.575%; to `CCCCC1C(=O)N(c2ccccc2)N(c2ccc(O)cc2)C1=O` (stereo not given), -9.78%; to `O=C(CCN1CCN(CCO)CC1)N1c2ccccc2Sc2ccc(C(F)(F)F)cc21`, -4.21%.

On to `Fc1ccc2[nH]c(CN3CCN(c4ccccn4)CC3)cc2c1`, for which the max response is -22.6%.

For `CC(=O)c1ccc(OCC(=O)N2CCCCC2)cc1`, the result was inactive. Turning to `CC1(C)[C@@H](O)CC[C@]2(C)[C@H]3C(=O)C=C4[C@@H]5C[C@@](C)(C(=O)O)CC[C@]5(C)CC[C@@]4(C)[C@]3(C)CC[C@@H]12`, the outcome was inactive; the max response is 9.23% and -7.89%. For `O=C1CN(/N=C/c2ccc([N+](=O)[O-])o2)C(=O)N1`, the max response was -3.33%.

With `COc1cc(CNC(=O)CCCC/C=C/C(C)C)ccc1O`, the max response is -0.699% and the outcome was inactive. As for `Nc1ccc(C(=O)O)c(O)c1`, the max response was -11.5%. Same read-out and setting: the value for `O=C(Nc1ccc2[nH]ncc2c1)C1CCC1` was -1.12%. For `CN1[C@@H]2CC[C@H]1CC(OC(c1ccccc1)c1ccccc1)C2` (stereo not given in full), the max response was -4.67% and 6.16% and -6.04%; the result was inactive. In the case of `CCCCCC[C@@H](O)C/C=C\CCCCCCCC(=O)O`, the max response was -2.77% and 6.21% and -9.38%. Still for that read-out and setting: to `CN(CCCOc1ccc(Cc2ccccc2)cc1)CCC(=O)O` belongs 7.31%. Consider `CC1(C)[C@@H](O[C@H]2O[C@H](C(=O)O)[C@@H](O)[C@H](O)[C@H]2O[C@@H]2O[C@H](C(=O)O)[C@@H](O)[C@H](O)[C@H]2O)CC[C@]2(C)[C@H]3C(=O)C=C4[C@@H]5C[C@@](C)(C(=O)O)CC[C@]5(C)CC[C@@]4(C)[C@]3(C)CC[C@@H]12`, for which the call was inactive and the max response was 5.21%. Turning to `CCCCCCCCCCCCCCCCCC(=O)O`, the max response is -8.88%. Same read-out and setting: the value for `O=c1[nH]c2ccccc2n1CCCN1CCN(C(c2ccccc2)c2ccccc2)CC1` was 18.6%. For the compound `CCCCN(CC)c1nc(C)nc2c1c(C)cn2-c1c(C)cc(C)cc1C`, the max response was -14.3%.

As for `CCCCCCCCCCCCCCCC(=O)OC(C)C`, the max response is 12.9%. The same measure, in the same setting: the value for `CCNC(=O)[C@H]1O[C@@H](n2cnc3c(N)nc(NCCc4ccc(CCC(=O)O)cc4)nc32)[C@H](O)[C@@H]1O` was 2.49%; that for `Cc1nc2ccccc2n1Cc1ccc(Cl)cc1` was -8.87%. For the compound `CC(=O)[C@]1(O)Cc2c(O)c3c(c(O)c2[C@@H](O[C@H]2C[C@H](N)[C@H](O)[C@H](C)O2)C1)C(=O)c1c(O)cccc1C3=O`, the Potency is 4.61 µM (active) and 5.17 µM (active). `O=C(O)Cc1ccc(-c2ccccc2)cc1`: the max response was -5.98%. On the same count and under the same terms, the value for `CCCCC[C@H](O)/C=C/[C@@H]1[C@@H](C/C=C\CCCC(=O)O)[C@@H](O)C[C@H]1O` was 4.45% and 3.57%; that for `CC[C@H]1OC(=O)[C@H](C)[C@@H](O[C@H]2C[C@@](C)(OC)[C@@H](O)[C@H](C)O2)[C@H](C)[C@@H](O[C@@H]2O[C@H](C)C[C@H](N(C)C)[C@H]2O)[C@](C)(O)C[C@@H](C)C(=O)[C@H](C)[C@@H](O)[C@]1(C)O` was 12% and -5.16%. On the same count and under the same terms, the value for `Nc1ccc([N+](=O)[O-])cc1O` was 10.6%. The same measure, in the same setting: the value for `CN1[C@@H]2CC[C@H]1CC(OC(=O)C(CO)c1ccccc1)C2` (stereo not given in full) was -5.74% and -6.73% and 8.38%; that for `CC(C(=O)O)c1ccc(C(=O)c2ccccc2)s1` (stereo not given) was 0.65%; that for `Cc1c(N)c(=O)n(-c2ccccc2)n1C` was -14.7%. As for `CN(C)[C@@H]1C(=O)C(C(=O)NCN2CCCC2)=C(O)[C@@]2(O)C(=O)C3=C(O)c4c(O)cccc4[C@@](C)(O)C3C[C@@H]12` (stereo not given in full), the max response was 3.68% and -3.42%. Consider `C=C(Nc1ccc(OCC)cc1)Nc1ccc(OCC)cc1`, for which the max response was -11.3% and -9.03%. `CC(C(=O)O)c1ccc2c(c1)[nH]c1ccc(Cl)cc12` (stereo not given): the max response is 2.49% and 1.67%.

Source of the values: PubChem BioAssay (NCATS).
